# Data as given in article PMC7862700, “An all-to-all approach to the identification of sequence-specific readers for epigenetic DNA modifications on cytosine”.
# Experiments:
# Experiment in all cases: DAPPL (digital affinity profiling via proximity ligation, sequencing); 10 mM Tris-HCl pH 7.5, 50 mM NaCl, 1 mM DTT, 4% glycerol, room temperature, 30 min; GST-TFs on glutathione beads, 16-mer random dsDNA library, 0.1% formaldehyde crosslink after washing; high values mean tight binding
# FEV = molecular target: T1, FEV (Homo sapiens, UniProt Q99581 1-238); details: protein: recombinant; tags: N-terminal GST; dsDNA, one strand shown
# T1 sequence: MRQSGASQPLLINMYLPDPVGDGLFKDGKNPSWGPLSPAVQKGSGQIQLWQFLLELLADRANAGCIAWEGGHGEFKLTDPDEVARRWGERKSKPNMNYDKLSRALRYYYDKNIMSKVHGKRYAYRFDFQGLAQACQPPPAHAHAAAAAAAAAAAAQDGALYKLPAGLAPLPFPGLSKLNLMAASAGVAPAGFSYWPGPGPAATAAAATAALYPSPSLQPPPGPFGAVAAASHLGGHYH
# Outline: (§1)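 Yeast served to express human transcription factors as GST fusions, which were then captured on glutathione beads and labelled with DNA barcodes. Pooled with a tag-only sample, they were incubated with 200 nmole of a 16-mer random double-stranded DNA library for 30 min at room temperature in Tris/NaCl/DTT/glycerol buffer, washed, crosslinked with 0.1% formaldehyde, ligated by proximity, amplified by PCR and sequenced. Dividing each hexamer's read frequency for a factor by its frequency for the tag-only sample gives the binding signal.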
# ETV5 = ETV5 (Homo sapiens, UniProt P41161 1-510); details: protein: recombinant; tags: N-terminal GST; dsDNA, one strand shown
# Outline: as §1
# HSF1 = HSF1 (Homo sapiens, UniProt Q00613 1-529); details: protein: recombinant; tags: N-terminal GST; chain copies: 3; dsDNA, one strand shown
# Outline: as §1
# SPIC = molecular target: T2, SPIC (Homo sapiens, UniProt Q8N5J4 1-248); details: protein: recombinant; tags: N-terminal GST; dsDNA, one strand shown
# T2 sequence: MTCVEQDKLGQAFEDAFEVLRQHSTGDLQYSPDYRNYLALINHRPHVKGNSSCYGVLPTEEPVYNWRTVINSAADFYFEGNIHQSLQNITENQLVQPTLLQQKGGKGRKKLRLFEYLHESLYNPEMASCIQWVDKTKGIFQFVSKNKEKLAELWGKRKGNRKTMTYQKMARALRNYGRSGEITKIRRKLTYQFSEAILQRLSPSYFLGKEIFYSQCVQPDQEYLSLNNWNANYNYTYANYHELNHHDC
# Outline: as §1
# ELF4 = ELF4 (Homo sapiens, UniProt Q99607 1-663); details: protein: recombinant; tags: N-terminal GST; dsDNA, one strand shown
# Outline: as §1
# ELK4 = molecular target: T3, ELK4 (Homo sapiens, UniProt P28324-2 1-405); details: protein: recombinant; tags: N-terminal GST; dsDNA, one strand shown
# T3 sequence: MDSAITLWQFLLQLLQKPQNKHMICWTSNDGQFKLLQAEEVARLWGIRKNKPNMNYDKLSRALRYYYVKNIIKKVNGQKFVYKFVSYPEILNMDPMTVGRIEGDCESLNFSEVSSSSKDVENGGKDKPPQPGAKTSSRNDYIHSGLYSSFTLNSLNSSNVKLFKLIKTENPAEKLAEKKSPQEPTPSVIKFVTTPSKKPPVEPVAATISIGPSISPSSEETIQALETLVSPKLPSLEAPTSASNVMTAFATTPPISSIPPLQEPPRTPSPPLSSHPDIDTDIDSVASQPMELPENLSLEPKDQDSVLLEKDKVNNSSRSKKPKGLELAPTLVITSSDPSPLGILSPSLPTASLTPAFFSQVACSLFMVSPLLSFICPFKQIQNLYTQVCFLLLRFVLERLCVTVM
# Outline: as §1
# ETV2 = molecular target: T4, ETV2 (Homo sapiens, UniProt O00321 1-342); details: protein: recombinant; tags: N-terminal GST; dsDNA, one strand shown
# T4 sequence: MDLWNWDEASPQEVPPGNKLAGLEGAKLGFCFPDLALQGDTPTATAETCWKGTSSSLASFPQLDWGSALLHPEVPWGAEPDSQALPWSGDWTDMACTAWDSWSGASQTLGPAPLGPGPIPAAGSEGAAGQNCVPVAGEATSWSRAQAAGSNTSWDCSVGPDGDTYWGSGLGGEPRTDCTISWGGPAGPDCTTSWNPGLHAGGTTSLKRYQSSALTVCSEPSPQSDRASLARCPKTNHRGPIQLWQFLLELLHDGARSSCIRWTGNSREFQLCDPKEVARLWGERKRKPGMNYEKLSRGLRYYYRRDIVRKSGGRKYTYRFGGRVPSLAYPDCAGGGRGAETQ
# Outline: as §1
# ELF3 = molecular target: T5, ELF3 (Homo sapiens, UniProt P78545 1-371); details: protein: recombinant; tags: N-terminal GST; dsDNA, one strand shown
# T5 sequence: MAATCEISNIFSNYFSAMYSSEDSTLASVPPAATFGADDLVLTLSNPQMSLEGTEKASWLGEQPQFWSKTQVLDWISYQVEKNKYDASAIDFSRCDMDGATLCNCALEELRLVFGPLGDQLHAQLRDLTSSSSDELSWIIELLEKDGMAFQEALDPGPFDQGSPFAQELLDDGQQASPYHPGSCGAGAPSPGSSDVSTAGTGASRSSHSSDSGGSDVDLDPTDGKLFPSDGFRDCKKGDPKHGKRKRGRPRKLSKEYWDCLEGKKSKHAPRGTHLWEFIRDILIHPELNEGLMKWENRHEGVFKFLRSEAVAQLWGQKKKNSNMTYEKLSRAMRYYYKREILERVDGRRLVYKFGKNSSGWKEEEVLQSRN
# Outline: as §1
# CRX = CRX (Homo sapiens, UniProt O43186 1-299); details: protein: recombinant; tags: N-terminal GST; dsDNA, one strand shown
# Outline: as §1
# ETV1 = ETV1 (Homo sapiens, UniProt P50549 1-477); details: protein: recombinant; tags: N-terminal GST; dsDNA, one strand shown
# Outline: as §1
# ERF = molecular target: T6, ERF (Homo sapiens, UniProt P50548 1-548); details: protein: recombinant; tags: N-terminal GST; dsDNA, one strand shown
# T6 sequence: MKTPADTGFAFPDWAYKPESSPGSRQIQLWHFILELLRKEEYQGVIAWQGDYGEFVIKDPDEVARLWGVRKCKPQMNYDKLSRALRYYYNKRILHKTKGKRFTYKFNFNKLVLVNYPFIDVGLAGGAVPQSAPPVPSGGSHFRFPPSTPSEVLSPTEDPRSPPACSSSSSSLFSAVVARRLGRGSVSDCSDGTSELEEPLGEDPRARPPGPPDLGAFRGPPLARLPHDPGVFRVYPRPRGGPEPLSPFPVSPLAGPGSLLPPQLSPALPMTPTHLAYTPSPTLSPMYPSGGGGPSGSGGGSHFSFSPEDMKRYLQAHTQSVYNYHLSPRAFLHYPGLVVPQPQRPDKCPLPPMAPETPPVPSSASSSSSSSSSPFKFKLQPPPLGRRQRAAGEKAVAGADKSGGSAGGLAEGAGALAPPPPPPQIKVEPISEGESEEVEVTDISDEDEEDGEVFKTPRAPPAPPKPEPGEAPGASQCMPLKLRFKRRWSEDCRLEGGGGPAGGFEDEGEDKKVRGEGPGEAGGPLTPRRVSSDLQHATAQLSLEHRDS
# Outline: as §1
# ETV3L = molecular target: T7, ETV3L (Homo sapiens, UniProt Q6ZN32 1-361); details: protein: recombinant; tags: N-terminal GST; dsDNA, one strand shown
# T7 sequence: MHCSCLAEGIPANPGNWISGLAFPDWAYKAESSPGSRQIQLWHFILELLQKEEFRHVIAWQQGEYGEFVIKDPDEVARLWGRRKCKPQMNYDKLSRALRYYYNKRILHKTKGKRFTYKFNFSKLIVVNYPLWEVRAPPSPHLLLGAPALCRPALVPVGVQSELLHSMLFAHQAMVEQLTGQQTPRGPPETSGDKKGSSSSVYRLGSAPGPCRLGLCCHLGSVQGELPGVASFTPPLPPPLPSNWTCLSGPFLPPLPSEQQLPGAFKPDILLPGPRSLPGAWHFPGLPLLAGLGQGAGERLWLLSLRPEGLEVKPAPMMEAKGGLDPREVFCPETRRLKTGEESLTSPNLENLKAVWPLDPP
# Outline: as §1
# ETS2 = molecular target: T8, ETS2 (Homo sapiens, UniProt P15036 1-469); details: protein: recombinant; tags: N-terminal GST; dsDNA, one strand shown
# T8 sequence: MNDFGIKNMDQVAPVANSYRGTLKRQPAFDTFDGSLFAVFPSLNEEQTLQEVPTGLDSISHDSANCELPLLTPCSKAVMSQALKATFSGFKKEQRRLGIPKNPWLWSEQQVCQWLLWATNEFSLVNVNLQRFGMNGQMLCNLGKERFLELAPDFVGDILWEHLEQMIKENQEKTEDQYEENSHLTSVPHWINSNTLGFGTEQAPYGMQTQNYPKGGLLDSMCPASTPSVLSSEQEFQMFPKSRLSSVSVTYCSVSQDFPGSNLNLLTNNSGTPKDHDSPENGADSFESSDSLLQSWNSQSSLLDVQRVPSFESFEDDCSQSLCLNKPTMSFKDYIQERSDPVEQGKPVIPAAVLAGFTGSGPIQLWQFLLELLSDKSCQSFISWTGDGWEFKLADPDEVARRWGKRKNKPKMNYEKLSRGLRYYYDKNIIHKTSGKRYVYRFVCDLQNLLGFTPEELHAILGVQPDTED
# Outline: as §1
# SPDEF = molecular target: T9, SPDEF (Homo sapiens, UniProt O95238 1-335); details: protein: recombinant; tags: N-terminal GST; dsDNA, one strand shown
# T9 sequence: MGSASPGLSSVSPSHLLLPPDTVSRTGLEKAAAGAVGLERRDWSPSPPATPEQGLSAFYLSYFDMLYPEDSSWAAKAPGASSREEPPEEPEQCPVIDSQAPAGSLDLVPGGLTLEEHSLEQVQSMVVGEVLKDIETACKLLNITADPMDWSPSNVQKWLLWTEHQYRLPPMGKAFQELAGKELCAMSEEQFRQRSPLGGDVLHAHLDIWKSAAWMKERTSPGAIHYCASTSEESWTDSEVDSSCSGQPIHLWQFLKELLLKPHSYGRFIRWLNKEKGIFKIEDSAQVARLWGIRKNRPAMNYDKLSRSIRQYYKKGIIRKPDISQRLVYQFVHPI
# Outline: as §1
# ETV7 = molecular target: T10, ETV7 (Homo sapiens, UniProt Q9Y603 1-341); details: protein: recombinant; tags: N-terminal GST; dsDNA, one strand shown
# T10 sequence: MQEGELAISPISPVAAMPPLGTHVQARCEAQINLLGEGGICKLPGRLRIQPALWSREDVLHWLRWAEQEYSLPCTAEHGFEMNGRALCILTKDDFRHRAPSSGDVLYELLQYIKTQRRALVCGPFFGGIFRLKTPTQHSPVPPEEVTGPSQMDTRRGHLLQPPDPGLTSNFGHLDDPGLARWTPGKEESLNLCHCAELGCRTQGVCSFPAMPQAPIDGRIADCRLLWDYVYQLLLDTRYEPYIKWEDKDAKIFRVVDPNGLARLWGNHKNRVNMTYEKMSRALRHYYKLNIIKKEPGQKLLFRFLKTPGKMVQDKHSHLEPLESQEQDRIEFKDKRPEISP
# Outline: as §1
# ELF5 = molecular target: T11, ELF5 (Homo sapiens, UniProt Q9UKW6-2 1-255); details: protein: recombinant; tags: N-terminal GST; dsDNA, one strand shown
# T11 sequence: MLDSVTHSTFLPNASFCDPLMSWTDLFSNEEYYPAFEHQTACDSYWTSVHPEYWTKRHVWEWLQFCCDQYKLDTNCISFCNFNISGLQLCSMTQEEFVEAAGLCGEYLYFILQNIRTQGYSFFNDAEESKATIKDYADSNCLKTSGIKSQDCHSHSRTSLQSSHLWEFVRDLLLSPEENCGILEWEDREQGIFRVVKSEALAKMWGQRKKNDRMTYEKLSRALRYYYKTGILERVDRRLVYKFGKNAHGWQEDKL
# Outline: as §1
# ETV3 = molecular target: T12, ETV3 (Homo sapiens, UniProt P41162-2 1-143); details: protein: recombinant; tags: N-terminal GST; dsDNA, one strand shown
# T12 sequence: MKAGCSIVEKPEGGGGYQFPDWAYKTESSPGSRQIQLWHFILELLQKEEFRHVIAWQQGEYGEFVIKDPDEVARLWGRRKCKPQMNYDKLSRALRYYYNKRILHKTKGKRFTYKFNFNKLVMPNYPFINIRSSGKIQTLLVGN
# Outline: as §1
# ETV6 = ETV6 (Homo sapiens, UniProt P41212 1-452); details: protein: recombinant; tags: N-terminal GST; dsDNA, one strand shown
# Outline: as §1
# Chain of ELF4 (Q99607 whole entry): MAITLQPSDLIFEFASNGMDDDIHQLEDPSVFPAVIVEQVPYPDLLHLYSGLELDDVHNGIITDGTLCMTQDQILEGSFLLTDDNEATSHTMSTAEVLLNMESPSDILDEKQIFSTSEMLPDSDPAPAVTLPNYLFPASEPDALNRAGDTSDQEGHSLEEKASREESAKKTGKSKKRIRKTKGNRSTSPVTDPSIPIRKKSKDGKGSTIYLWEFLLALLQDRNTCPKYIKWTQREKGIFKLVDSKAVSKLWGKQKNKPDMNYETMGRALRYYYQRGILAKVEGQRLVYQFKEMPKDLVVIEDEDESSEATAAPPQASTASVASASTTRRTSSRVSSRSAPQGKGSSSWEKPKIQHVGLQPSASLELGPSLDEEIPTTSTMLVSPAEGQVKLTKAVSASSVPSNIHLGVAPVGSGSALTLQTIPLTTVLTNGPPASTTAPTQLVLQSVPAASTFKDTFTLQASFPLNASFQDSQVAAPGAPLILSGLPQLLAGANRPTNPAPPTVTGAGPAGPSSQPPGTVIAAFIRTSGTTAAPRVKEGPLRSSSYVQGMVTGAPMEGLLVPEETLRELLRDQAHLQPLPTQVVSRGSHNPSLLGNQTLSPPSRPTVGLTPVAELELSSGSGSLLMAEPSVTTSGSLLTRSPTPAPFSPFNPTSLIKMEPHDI
# Chain of HSF1 (Q00613 whole entry): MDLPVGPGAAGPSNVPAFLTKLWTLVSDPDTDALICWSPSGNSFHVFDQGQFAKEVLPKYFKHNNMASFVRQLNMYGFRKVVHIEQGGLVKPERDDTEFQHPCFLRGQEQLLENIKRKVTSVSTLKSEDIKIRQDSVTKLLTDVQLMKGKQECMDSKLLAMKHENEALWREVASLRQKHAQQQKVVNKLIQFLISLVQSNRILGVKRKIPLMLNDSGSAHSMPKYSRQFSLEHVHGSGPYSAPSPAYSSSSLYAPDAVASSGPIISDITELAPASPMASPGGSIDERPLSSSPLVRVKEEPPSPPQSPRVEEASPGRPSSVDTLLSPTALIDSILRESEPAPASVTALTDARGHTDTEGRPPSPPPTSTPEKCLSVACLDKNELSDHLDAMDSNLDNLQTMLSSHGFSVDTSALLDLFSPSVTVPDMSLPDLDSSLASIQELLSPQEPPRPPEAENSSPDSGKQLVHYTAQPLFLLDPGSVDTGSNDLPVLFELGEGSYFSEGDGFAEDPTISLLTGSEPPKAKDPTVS
# Chain of CRX (O43186 whole entry): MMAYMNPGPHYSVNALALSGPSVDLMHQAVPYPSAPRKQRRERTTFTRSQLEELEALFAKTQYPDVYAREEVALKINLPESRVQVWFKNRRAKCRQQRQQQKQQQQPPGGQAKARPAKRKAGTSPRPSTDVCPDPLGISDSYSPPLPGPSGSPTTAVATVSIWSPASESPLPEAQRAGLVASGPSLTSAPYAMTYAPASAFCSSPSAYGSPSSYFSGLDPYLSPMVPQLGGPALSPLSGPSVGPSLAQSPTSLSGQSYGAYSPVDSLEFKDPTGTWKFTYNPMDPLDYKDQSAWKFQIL
# Chain of ETV6 (P41212 whole entry): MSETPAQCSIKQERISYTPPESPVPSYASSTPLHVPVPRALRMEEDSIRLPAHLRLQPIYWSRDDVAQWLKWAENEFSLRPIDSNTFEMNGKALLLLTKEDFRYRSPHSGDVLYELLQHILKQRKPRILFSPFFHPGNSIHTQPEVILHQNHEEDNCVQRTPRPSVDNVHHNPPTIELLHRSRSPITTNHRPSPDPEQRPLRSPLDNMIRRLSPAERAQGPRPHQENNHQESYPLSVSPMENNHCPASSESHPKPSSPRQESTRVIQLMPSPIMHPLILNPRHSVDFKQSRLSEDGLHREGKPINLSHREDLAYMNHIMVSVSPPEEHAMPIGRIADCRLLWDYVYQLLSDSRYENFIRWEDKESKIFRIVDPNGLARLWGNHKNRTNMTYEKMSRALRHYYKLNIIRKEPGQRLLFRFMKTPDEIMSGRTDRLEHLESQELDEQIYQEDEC
# Chain of ETV1 (P50549 whole entry): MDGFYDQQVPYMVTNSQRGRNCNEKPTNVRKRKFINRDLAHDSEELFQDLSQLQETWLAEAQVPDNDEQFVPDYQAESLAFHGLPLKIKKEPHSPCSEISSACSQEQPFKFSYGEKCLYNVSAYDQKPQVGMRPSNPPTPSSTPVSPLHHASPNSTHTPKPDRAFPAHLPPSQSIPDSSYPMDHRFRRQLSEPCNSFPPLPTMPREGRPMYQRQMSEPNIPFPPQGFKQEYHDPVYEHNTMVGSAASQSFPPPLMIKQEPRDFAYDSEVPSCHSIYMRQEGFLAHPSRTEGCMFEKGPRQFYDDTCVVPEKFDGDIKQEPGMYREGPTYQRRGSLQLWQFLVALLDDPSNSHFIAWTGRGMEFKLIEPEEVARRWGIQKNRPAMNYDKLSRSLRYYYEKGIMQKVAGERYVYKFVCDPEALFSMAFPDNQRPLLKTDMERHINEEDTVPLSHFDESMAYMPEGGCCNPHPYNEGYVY
# Chain of ETV5 (P41161 whole entry): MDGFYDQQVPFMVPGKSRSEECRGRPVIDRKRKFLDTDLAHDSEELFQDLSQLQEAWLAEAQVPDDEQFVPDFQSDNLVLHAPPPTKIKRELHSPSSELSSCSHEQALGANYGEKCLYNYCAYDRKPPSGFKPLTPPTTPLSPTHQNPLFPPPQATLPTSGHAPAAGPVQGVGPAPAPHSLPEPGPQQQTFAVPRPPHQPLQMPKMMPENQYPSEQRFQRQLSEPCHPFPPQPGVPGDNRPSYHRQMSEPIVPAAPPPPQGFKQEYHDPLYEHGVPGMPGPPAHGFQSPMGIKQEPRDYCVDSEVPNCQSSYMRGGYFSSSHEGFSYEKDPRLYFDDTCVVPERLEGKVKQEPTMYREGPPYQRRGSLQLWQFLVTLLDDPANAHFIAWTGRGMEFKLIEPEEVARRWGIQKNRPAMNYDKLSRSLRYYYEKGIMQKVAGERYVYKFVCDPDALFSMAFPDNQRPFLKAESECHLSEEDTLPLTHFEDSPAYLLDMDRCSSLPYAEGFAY
sequence,measurement,setting,value
AAAAGG,binding signal,FEV,"1.06 fold enrichment (6-mer frequency, TF over GST control)"
same,binding signal,ETV5,"1.17 fold enrichment (6-mer frequency, TF over GST control)"
same,binding signal,HSF1,"1.05 fold enrichment (6-mer frequency, TF over GST control)"
same,binding signal,SPIC,"1.18 fold enrichment (6-mer frequency, TF over GST control)"
same,binding signal,ELF4,"1.1 fold enrichment (6-mer frequency, TF over GST control)"
same,binding signal,ELK4,"1 fold enrichment (6-mer frequency, TF over GST control)"
same,binding signal,ETV2,"1.12 fold enrichment (6-mer frequency, TF over GST control)"
same,binding signal,ELF3,"1.2 fold enrichment (6-mer frequency, TF over GST control)"
same,binding signal,CRX,"1.04 fold enrichment (6-mer frequency, TF over GST control)"
same,binding signal,ETV1,"1.19 fold enrichment (6-mer frequency, TF over GST control)"
same,binding signal,ERF,"1.08 fold enrichment (6-mer frequency, TF over GST control)"
same,binding signal,ETV3L,"1.1 fold enrichment (6-mer frequency, TF over GST control)"
same,binding signal,ETS2,"1.11 fold enrichment (6-mer frequency, TF over GST control)"
same,binding signal,SPDEF,"1.07 fold enrichment (6-mer frequency, TF over GST control)"
same,binding signal,ETV7,"1.16 fold enrichment (6-mer frequency, TF over GST control)"
same,binding signal,ELF5,"1.21 fold enrichment (6-mer frequency, TF over GST control)"
same,binding signal,ETV3,"1.13 fold enrichment (6-mer frequency, TF over GST control)"
same,binding signal,ETV6,"1.19 fold enrichment (6-mer frequency, TF over GST control)"
